Test results from the supplement of paper PMC6805474.
Values without a mark were called inactive.

Columns and labels:
[1] = test system: Schistosoma mansoni schistosomula (NMRI); experiment: phenotypic severity score (0-4); higher = more antischistosomal effect, active = 2 or more; conditions: 10 µM
[2] = test system: Schistosoma mansoni schistosomula (Liberian); experiment: drug effect (1 - score/DMSO control score) (fraction); higher = more antischistosomal effect, active = 0.5 or more; extreme values may be limits of the assay; conditions: 10 µM
Procedure, shortened: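 Schistosomula of the Liberian strain of Schistosoma mansoni were mechanically transformed from cercariae, pre-incubated for at least 12 h, and placed at 50 per well in flat-bottom 96-well plates with Medium 199 containing 5% FCS. Compounds were tested in duplicate at 10 µM at 37 °C and 5% CO2, alongside wells holding 0.1% DMSO. Parasites were scored visually at 10× after 24, 48 and 72 h on a quarter-point scale running from 3 (normal) to 0 (dead). Drug effect came from the mean test-well score relative to the mean DMSO-well score, with negative values set to zero and plates accepted only when the DMSO wells averaged at least 2.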
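For phenotypic severity score (0-4) in this document: visual microscopic scoring of shape, motility and density changes versus 0.5% DMSO solvent controls, one point per descriptor, degeneracy or death scored 4, mean of duplicate wells.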

| Structure (SMILES) | phenotypic severity score ([1]; 24 h) | phenotypic severity score ([1]; 48 h) | phenotypic severity score ([1]; 72 h) | drug effect ([2]; 24 h) | drug effect ([2]; 48 h) | drug effect ([2]; 72 h) |
| --- | --- | --- | --- | --- | --- | --- |
| C[C@]1(O)C[C@@H](c2nc(-c3ccc4ccc(-c5ccccc5)nc4c3)c3c(N)nccn32)C1 | 0 | 0 | 0 | 0.05 | 0.027 | 0.111 |
| COc1cccc(-c2cc3c(Nc4cccnc4)nccc3[nH]2)c1 | 0 | 0 | 0 | 0.1 | 0.135 | 0.152 |
| Nc1nc2ccc(-c3cncc(Oc4ccc(F)cc4)c3)cc2[nH]1 | 2 (active) | 1 | 1 | 0.3 | 0.556 (active) | 0.688 (active) |
| CNCCC(Oc1ccc(C(F)(F)F)cc1)c1ccccc1 (centres undefined) | 0 | 0 | 0 | 0.05 | 0.0811 | 0.333 |
| CNc1cc(C)nc(C2CN(C(=O)c3n[nH]c4ccccc34)CCO2)c1 (centres undefined) | 0 | 0 | 0 | 0.158 | 0.167 | 0.125 |
| COc1ccc(OC)c(NCc2ccc3nc(N)nc(N)c3c2Cl)c1 | 0 | 2 (active) | 0 | < 0 | 0.05 | 0.278 |
| CC(=O)NC[C@H]1CN(c2ccc(N3CCSCC3)c(F)c2)C(=O)O1 | 0 | 0 | 0 | 0.136 | 0.2 | 0.236 |
| O=C(NC1=NCCS1)c1sc2cc(F)ccc2c1Cl | 0 | 0 | 0 | 0.0909 | 0.1 | 0.0182 |
| Nc1ncnc2c1ncn2C[C@@H](O)[C@@H](O)C(=O)O | 0 | 0 | 0 | 0.1 | 0.189 | 0.222 |
| COc1ccc(C(=N)N)cc1-c1cn(-c2ccc(C(=N)N)cc2)nn1 | 0 | 0 | 0 | 0.05 | 0.0811 | 0.0909 |
| CC(C)(C)n1nc(Cc2ccc(F)c(Cl)c2)c2c(N)ncnc21 | 0 | 0 | 0 | 0.0811 | 0.167 | 0.188 |
| COc1ccc(-c2nnc3ccc(-c4cccc(C(C)C)c4)cn23)cc1OC | 0 | 2 (active) | 0 | 0.1 | 0.167 | 0.278 |
| COc1cc(-c2cc(-c3ccc(S(C)(=O)=O)cc3)cnc2N)ccc1O | 2 (active) | 1 | 1 | 0.1 | 0.189 | 0.152 |
| COc1ccc2nccc(NC(=O)C3CCN(CCc4ccc(Cl)cc4)CC3)c2n1 | 0 | 0 | 0 | 0.05 | 0.0556 | 0.111 |
| Cc1cc(OCC(=O)Nc2ccc(C(C)C)cc2)n(C)c(=O)c1C#N | 0 | 0 | 0 | 0.1 | 0.0556 | < 0 |
| COc1ccc(N(CCc2cccc(C)n2)C(C)=O)cc1 | 1 | 1 | 0 | 0.15 | 0.135 | 0.0909 |
| CC(=O)Oc1ccccc1C(=O)Nc1ncc([N+](=O)[O-])s1 | 2 (active) | 4 (active) | 4 (active) | 0.2 | 0.297 | 0.556 (active) |
| CCN(CC)CCCCCCNc1cc(OC)cc2c(C)ccnc12 | 0 | 0 | 0 | 0.1 | 0.135 | 0.167 |
| O=C1Nc2ccc(Br)cc2C12NCCc1c2[nH]c2ccccc12 (centres undefined) | 0 | 0 | 0 | 0.05 | 0.0811 | 0.167 |
| O=C(N[C@H](Cc1ccccc1)C(=O)Nc1ccccc1N1CCOCC1)c1cccs1 | 0 | 0 | 0 | 0.2 | 0.167 | 0.188 |
| CC(C)(C)c1ccc(N[C@@H]2CCCC[C@H]2NC(=O)c2ccco2)cc1 | 0 | 0 | 0 | < 0 | < 0 | 0.111 |
| CCOC(=O)NC(=O)c1ccsc1NC(=O)c1nc2ccccc2s1 | 0 | 0 | 0 | 0.0909 | 0.2 | 0.182 |

| Structure (SMILES) | phenotypic severity score ([1]; 24 h) | phenotypic severity score ([1]; 48 h) | phenotypic severity score ([1]; 72 h) | drug effect ([2]; 24 h) | drug effect ([2]; 48 h) | drug effect ([2]; 72 h) |
| --- | --- | --- | --- | --- | --- | --- |
| CC[C@H](CO)NCCN[C@H](CC)CO | 0 | 0 | 0 | 0.15 | 0.135 | 0.278 |
| N=C(N)c1ccc(-c2cc(-c3ccccc3)on2)cc1 | 2 (active) | 1 | 0 | 0.182 | 0.65 (active) | 0.455 |
| Cc1nn2c(O)c3c(nc2c1-c1ccc(F)cc1)CCCC3 | 0 | 0 | 0 | 0.409 | 0.45 | 0.509 (active) |
| O=C(c1ccc(F)cc1)N(CCNc1ccccc1)c1ccccc1 | 1 | 0 | 1 | 0.135 | 0.167 | 0.25 |
| COc1ccc(-c2cc(NC(=O)c3ccc(F)cc3Cl)ccc2OC)cc1 | 0 | 1 | 0 | 0.0909 | 0.25 | 0.236 |
| COc1ccc(Cl)cc1NC(=O)CN(C)C(=O)c1cnn(-c2ccccc2)n1 | 0 | 0 | 0 | 0.2 | 0.351 | 0.389 |
| CC1CCCN(C(=O)C(C)Nc2cc(Cl)ccc2N2CCOCC2)C1 (centres undefined) | 0 | 0 | 0 | 0.15 | 0.222 | 0.375 |
| CCOC(=O)c1noc(N)c1-c1ccccc1 | 0 | 0 | 0 | 0.05 | 0.0811 | 0.0909 |
| Nc1ccc(C(=O)Nc2ccc(-c3nc4ccccc4o3)cc2)cc1 | 0 | 0 | 0 | 0.0909 | 0.05 | 0.211 |
| O=C(COc1cccc(F)c1)Nc1nc(-c2ccccn2)cs1 | 0 | 0 | 0 | 0.0909 | 0.1 | 0.127 |
| COc1cccc(-n2nnnc2S(C)(=O)=O)c1 | 4 (active) | 4 (active) | 4 (active) | 1 (active) | 1 (active) | 1 (active) |
| Nc1ncc(Br)cc1-c1nc2cc(Cl)cnc2[nH]1 | 0 | 0 | 0 | 0.1 | 0.111 | 0.188 |
| C[C@H](C(N)=O)N1CCCC[C@@H]1c1ccc(OCc2cccc(F)c2)cc1 | 0 | 0 | 0 | 0.2 | 0.444 | 0.5 (active) |
| O=C(Nc1ccc(N2CCNCC2)cc1)c1ccn2ncc(-c3cccc(Cl)c3)c2n1 | 2 (active) | 4 (active) | 4 (active) | 0.73 (active) | 0.778 (active) | 0.938 (active) |
| Clc1ccc(Cl)c(CO[C@H]2CCCC[C@@H]2n2ccnc2)c1 | 0 | 0 | 0 | 0.2 | 0.167 | 0.25 |
| Cc1ccc(NC(=O)c2cc(S(=O)(=O)NC(C)(C)C)ccc2C)nc1 | 0 | 0 | 0 | 0.2 | 0.222 | 0.375 |
| Cc1cccc(-c2nc(Nc3ccncn3)c3sccc3n2)n1 | 1 | 3 (active) | 4 (active) | 0.405 | 0.667 (active) | 0.75 (active) |
| COc1ccc(-c2cnc3cnc(-c4cccc(OC(C)C)c4)cn23)cc1 | 2 (active) | 4 (active) | 4 (active) | 0.0455 | < 0 | 0.105 |
| Nc1ncc(-c2cn[nH]c2)cc1-c1nc2cc(Cl)cnc2[nH]1 | 0 | 0 | 0 | < 0 | < 0 | 0.0556 |
| CC(C)C(Oc1cccc2ccccc12)C(=O)O (centres undefined) | 0 | 0 | 0 | < 0 | < 0 | 0.0556 |
| O=C(OCc1ccccc1)N1CCC(c2cc(-c3ccncc3)c(-c3ccc(F)cc3)[nH]2)CC1 | 0 | 0 | 0 | 0.1 | 0.222 | 0.188 |
| FC(F)(F)c1cnc(Sc2nnc(-c3ccncc3)o2)c(Cl)c1 | 0 | 1 | 2 (active) | 0.459 | 0.778 (active) | 0.938 (active) |
